Hit rate of the full screen: of about 5,500 compounds, about 2,000 (36%) were called active. About 18% were inconclusive and are not listed. Cut-off read from the data, not from the text of the source: active = normalized growth mostly below about 0.91 (no sharp cut-off); inconclusive = no clear call, values can overlap the other calls; inactive = mostly above about 0.92. Some of the results follow.
Test: chemical genetic growth profiling, strain panel (AID 1159580);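 note: tested at 20 µM; growth read once vehicle control cultures reached saturation at 30 °C; 1 = growth at the plate median or of vehicle wells; lower values mean less growth of the strain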
Details: S. cerevisiae deletion strains, growth OD

Measured: normalized growth

COC(=O)CCCOc1ccc(Cl)cc1Cl
inactive: locus YAL013W, strain DEP1, stronger effect = lower value 0.986 | locus YAL021C, strain ccr4, stronger effect = lower value 0.988 | locus YAL026C, strain drs2, stronger effect = lower value 0.966 | locus YAL030W, strain snc1, stronger effect = lower value 0.968 | locus YBL061C, strain skt5, stronger effect = lower value 0.952 | locus YBR009C, strain hhf1, stronger effect = lower value 0.955 | locus YBR021W, strain FUR4, stronger effect = lower value 0.931 | locus YBR023C, strain chs3, stronger effect = lower value 0.96 | locus YBR171W, strain sec66, stronger effect = lower value 0.916 | locus YBR229C, strain ROT2, stronger effect = lower value 0.993 | locus YBR231C, strain swc5, stronger effect = lower value 0.964 | locus YBR279W, strain paf1, stronger effect = lower value 0.961 | locus YCL011C, strain gbp2, stronger effect = lower value 0.967 | locus YCL016C, strain dcc1, stronger effect = lower value 0.959 | locus YCL029C, strain bik1, stronger effect = lower value 1 | locus YCL061C, strain MRC1, stronger effect = lower value 0.953 | locus YCL069W, strain vba3, stronger effect = lower value 0.962 | locus YCR088W, strain abp1, stronger effect = lower value 0.955 | locus YDL005C, strain med2, stronger effect = lower value 0.958 | locus YDL035C, strain GPR1, stronger effect = lower value 1 | locus YDL040C, strain nat1, stronger effect = lower value 0.954 | locus YDL074C, strain BRE1, stronger effect = lower value 0.999 | locus YDL101C, strain DUN1, stronger effect = lower value 1.02 | locus YDL134C, strain PPH21, stronger effect = lower value 0.998 | locus YDL185W, strain tfp1, stronger effect = lower value 0.988 | locus YDL192W, strain arf1, stronger effect = lower value 0.996 | locus YDR001C, strain nth1, stronger effect = lower value 0.967 | locus YDR069C, strain doa4, stronger effect = lower value 0.967 | locus YDR101C, strain arx1, stronger effect = lower value 0.987 | locus YDR137W, strain rgp1, stronger effect = lower value 0.899 | locus YDR150W, strain NUM1, stronger effect = lower value 0.989 | locus YDR159W, strain sac3, stronger effect = lower value 0.956 | locus YDR162C, strain NBP2, stronger effect = lower value 0.991 | locus YDR195W, strain ref2 0.972 | locus YDR297W, strain sur2, stronger effect = lower value 0.961 | locus YDR318W, strain mcm21, stronger effect = lower value 0.993 | locus YDR334W, strain swr1, stronger effect = lower value 0.974 | locus YDR335W, strain msn5, stronger effect = lower value 0.968 | locus YDR388W, stronger effect = lower value 0.992 | locus YDR392W, strain spt3, stronger effect = lower value 0.902 | locus YDR502C, strain sam2, stronger effect = lower value 0.995 | locus YEL003W, strain gim4, stronger effect = lower value 0.966 | locus YEL037C, strain rad23, stronger effect = lower value 0.968 | locus YEL061C, strain CIN8 (second series), stronger effect = lower value 0.961 | locus YEL061C, strain CIN8, stronger effect = lower value 0.985 | locus YER015W, strain faa2, stronger effect = lower value 0.959 | locus YER016W, strain bim1, stronger effect = lower value 0.964 | locus YER110C, stronger effect = lower value 0.995 | locus YER111C, strain swi4, stronger effect = lower value 0.956 | locus YER155C, strain BEM2 (second series), stronger effect = lower value 0.922 | locus YER155C, strain BEM2, stronger effect = lower value 0.984 | locus YER167W, strain BCK2, stronger effect = lower value 1 | locus YFR010W, strain ubp6, stronger effect = lower value 0.974 | locus YGL078C, strain dbp3, stronger effect = lower value 0.983 | locus YGL086W, strain mad1, stronger effect = lower value 0.991 | locus YGL167C, strain pmr1, stronger effect = lower value 0.953 | locus YGL173C, strain kem1, stronger effect = lower value 0.948 | locus YGL227W, strain vid30, stronger effect = lower value 0.95 | locus YGL240W, strain doc1, stronger effect = lower value 0.949 | locus YGL248W, strain PDE1, stronger effect = lower value 1 | locus YGL253W, strain hxk2, stronger effect = lower value 0.965 | locus YGR078C, strain PAC10, stronger effect = lower value 0.991 | locus YGR135W, strain pre9, stronger effect = lower value 0.994 | locus YGR229C, strain SMI1, stronger effect = lower value 0.994 | locus YGR252W, strain gcn5, stronger effect = lower value 0.977 | locus YHR013C, strain ard1, stronger effect = lower value 0.958 | locus YHR027C, strain rpn1, stronger effect = lower value 0.975 | locus YHR030C, strain SLT2, stronger effect = lower value 0.994 | locus YHR079C, strain IRE1 (second series), stronger effect = lower value 1 | locus YHR094C, strain hxt1, stronger effect = lower value 0.985 | locus YHR129C, strain ARP1, stronger effect = lower value 0.994 | locus YHR142W, strain chs7, stronger effect = lower value 0.965 | locus YHR200W, strain rpn10, stronger effect = lower value 0.996 | locus YIL066C, strain RNR3, stronger effect = lower value 0.993 | locus YIL073C, strain SPO22, stronger effect = lower value 1.07 | locus YIL125W, strain kgd1, stronger effect = lower value 0.983 | locus YIR030C, strain dcg1, stronger effect = lower value 0.994 | locus YJL092W, strain hpr5, stronger effect = lower value 0.957 | locus YJL095W, strain BCK1 (second series), stronger effect = lower value 0.955 | locus YJL095W, strain BCK1, stronger effect = lower value 0.942 | locus YJL115W, strain asf1, stronger effect = lower value 0.967 | locus YJL129C, strain trk1, stronger effect = lower value 0.931 | locus YJL134W, strain LCB3, stronger effect = lower value 0.995 | locus YJL154C, strain vps35, stronger effect = lower value 0.971 | locus YJL164C, strain tpk1, stronger effect = lower value 0.964 | locus YJL166W, strain qcr8, stronger effect = lower value 0.955 | locus YJL168C, strain set2, stronger effect = lower value 1.01 | locus YJL187C, strain SWE1 (second series), stronger effect = lower value 1 | locus YJL187C, strain SWE1, stronger effect = lower value 0.973
